# Source: the supplement of paper PMC10037445
# ± gives the standard deviation of the averaged measurements. Over roughly 2,900 compounds, “NF-kB SEAP reporter activity, fold change vs agonist alone” has its median near 0.99; the highest 2% begin near 2.6. This excerpt belongs to a sample that is enriched for the highest values.
# Key:
# [1] = test system: RAW-Dual; assay: NF-kB SEAP reporter activity, fold change vs agonist alone; cytotoxicity flag (confluency mask): not cytotoxic; higher = enhanced NF-kB activity
# Method in brief: (§1)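 Library stock was pin-tooled at 50 nL into 384-well plates of RAW-Dual macrophages (50,000 cells/well, DMEM), followed 1 h later by a PRR agonist, and the cells were kept at 37 °C, 5% CO2. Supernatant collected after 20 hours was read for IRF by QuantiLuc luminescence and for NF-κB by QuantiBlue absorbance at 620 nm. Reporter activity is fold change over agonist-alone wells, and a well counted as cytotoxic when its IncuCyte confluency was below 70% of agonist controls in both mask sets.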
# [2] = test system: RAW-Dual; assay: NF-kB SEAP reporter activity, fold change vs agonist alone; higher = enhanced NF-kB activity; conditions: library stock concentration (final ~1000-fold dilution): 10 mM
# Method in brief: as §1
# [3] = test system: RAW-Dual; assay: NF-kB SEAP reporter activity, fold change vs agonist alone; cytotoxicity flag (confluency mask): cytotoxic (confluency <70% of control); higher = enhanced NF-kB activity
# Method in brief: as §1
# [4] = agonist: ODN 1826 (TLR9) 0.5 ug/mL
# [5] = agonist: Pam2CSK4 (TLR2/6) 0.1 ug/mL
# [6] = agonist: Pam3CSK4 (TLR2/1) 0.1 ug/mL
# [7] = cytotoxicity flag (confluency mask): not cytotoxic, agonist: Imiquimod (TLR7) […]
# [8] = cytotoxicity flag (confluency mask): not cytotoxic, agonist: MPLA (TLR4) […]
smiles,measurement,setting,value
COc1cc(C(N)=O)nc(-c2cccc(C#C[C@]3(O)CCN(C)C3=O)c2)c1 (library stock concentration (final ~1000-fold dilution): 10 mM),NF-kB SEAP reporter activity,[1]; agonist: LPS (TLR4) 0.1 ug/mL,1.39
same,NF-kB SEAP reporter activity,[1]; [4],0.529
same,NF-kB SEAP reporter activity,[1]; [5],0.699
same,NF-kB SEAP reporter activity,[1]; [6],0.966
COc1cc(C(N)=O)nc(-c2cccc(C#C[C@]3(O)CCN(C)C3=O)c2)c1,NF-kB SEAP reporter activity,[2]; [7],0.839
same,NF-kB SEAP reporter activity,[2]; [8],0.915
Cc1noc(C)c1-c1ccc(-c2cc(C(N)=O)c(NC(N)=O)s2)c(OC2CCNC2)c1 (configuration not stated) (library stock concentration (final ~1000-fold dilution): 10 mM),NF-kB SEAP reporter activity,[1]; agonist: LPS (TLR4) 0.1 ug/mL,0.567 ± 0.07
same,NF-kB SEAP reporter activity,[1]; [4],0.449 ± 0.019
same,NF-kB SEAP reporter activity,[1]; [5],0.275 ± 0.0078
same,NF-kB SEAP reporter activity,[1]; [6],0.392 ± 0.058
Cc1noc(C)c1-c1ccc(-c2cc(C(N)=O)c(NC(N)=O)s2)c(OC2CCNC2)c1 (configuration not stated),NF-kB SEAP reporter activity,[2]; [7],0.654 ± 0.054
same,NF-kB SEAP reporter activity,[2]; [8],0.683 ± 0.15
CCN(C(=O)c1c(O)n(C)c2cccc(Cl)c2c1=O)c1ccccc1 (library stock concentration (final ~1000-fold dilution): 10 mM),NF-kB SEAP reporter activity,[1]; agonist: LPS (TLR4) 0.1 ug/mL,1.08
same,NF-kB SEAP reporter activity,[1]; [4],1.06
same,NF-kB SEAP reporter activity,[1]; [5],1.01
same,NF-kB SEAP reporter activity,[1]; [6],1
CCN(C(=O)c1c(O)n(C)c2cccc(Cl)c2c1=O)c1ccccc1,NF-kB SEAP reporter activity,[2]; [7],0.913
same,NF-kB SEAP reporter activity,[2]; [8],0.993
C=C(Cc1ccccc1Cl)C(=O)OCC,NF-kB SEAP reporter activity,"[2]; cytotoxicity flag (confluency mask): cytotoxic (confluency <70% of control), agonist: Imiquimod (TLR7) […]",0.73
same,NF-kB SEAP reporter activity,"[2]; cytotoxicity flag (confluency mask): cytotoxic (confluency <70% of control), agonist: MPLA (TLR4) […]",0.891
C=C(Cc1ccccc1Cl)C(=O)OCC (library stock concentration (final ~1000-fold dilution): 10 mM),NF-kB SEAP reporter activity,[3]; agonist: LPS (TLR4) 0.1 ug/mL,0.636
same,NF-kB SEAP reporter activity,[3]; [4],0.588
same,NF-kB SEAP reporter activity,[3]; [5],0.682
same,NF-kB SEAP reporter activity,[3]; [6],0.806
COc1cc2nccc(Oc3ccc(NC(=O)C4(C(=O)Nc5ccc(F)cc5)CC4)cc3)c2cc1OC.O=C(O)CC(O)C(=O)O (library stock concentration (final ~1000-fold dilution): 10 mM),NF-kB SEAP reporter activity,[1]; agonist: LPS (TLR4) 0.1 ug/mL,0.861
same,NF-kB SEAP reporter activity,[1]; [4],0.525
same,NF-kB SEAP reporter activity,[1]; [5],0.284
same,NF-kB SEAP reporter activity,[1]; [6],0.277
Cn1cc(-c2cc(Oc3cc(F)c(NC(=O)C4(C(=O)Nc5ccccc5)CC4)cc3F)ccn2)cn1 (library stock concentration (final ~1000-fold dilution): 10 mM),NF-kB SEAP reporter activity,[1]; agonist: LPS (TLR4) 0.1 ug/mL,3.09
same,NF-kB SEAP reporter activity,[1]; [4],0.863
same,NF-kB SEAP reporter activity,[1]; [5],0.629
same,NF-kB SEAP reporter activity,[1]; [6],0.98
Cn1cc(-c2cc(Oc3cc(F)c(NC(=O)C4(C(=O)Nc5ccccc5)CC4)cc3F)ccn2)cn1,NF-kB SEAP reporter activity,[2]; [7],0.974
same,NF-kB SEAP reporter activity,[2]; [8],1.71
COCCNCc1ccc(-c2cc3nccc(Oc4ccc(NC(=O)C5(C(=O)Nc6ccc(F)cc6)CC5)cc4F)c3s2)nc1 (library stock concentration (final ~1000-fold dilution): 10 mM),NF-kB SEAP reporter activity,[1]; agonist: LPS (TLR4) 0.1 ug/mL,0.36
same,NF-kB SEAP reporter activity,[1]; [4],0.205
same,NF-kB SEAP reporter activity,[1]; [5],0.0909
same,NF-kB SEAP reporter activity,[1]; [6],0.149
COc1cc2nccc(Oc3ccc(NC(=O)C4(C(=O)Nc5ccc(F)cc5)CC4)cc3)c2cc1OC.O=C(O)CC(O)C(=O)O,NF-kB SEAP reporter activity,[2]; [7],0.796
same,NF-kB SEAP reporter activity,[2]; [8],0.939
COCCNCc1ccc(-c2cc3nccc(Oc4ccc(NC(=O)C5(C(=O)Nc6ccc(F)cc6)CC5)cc4F)c3s2)nc1,NF-kB SEAP reporter activity,[2]; [7],0.327
same,NF-kB SEAP reporter activity,[2]; [8],0.388
